# Source: PubChem BioAssay AID1347383 (Zoeller Lab, School of Medicine, Boston University, 2020)
# Active and inactive are the calls of the source.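 How the source made its calls: active means cell survival after UV exposure 2 SD above solvent-only control wells at 10 µM, confirmed on one or two repeats; inactive means the rest.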
# Assay: protection of CHO cells from pyrene-fatty acid UV killing, primary screen, phospholipid biosynthesis inhibitor project, ZR-82 cells, Analyticon library, screen 2 (AID 1347383);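 further: survival reflects blocked phospholipid synthesis cutting uptake of the phototoxic fatty acid; compound and fatty acid exposure 3 h then viability read next day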
# Settings: ZR-82 CHO cells, CellTiter Blue, at 10 µM; peroxisome-deficient CHO-K1 variant, with DGAT-1, DGAT-2 and ACAT inhibitors unless noted
row,Structure (SMILES),outcome
1,C=C(C)[C@H]1CCC(C)=C[C@@H]1c1c(O)cc(CCCCC)c(C(=O)O)c1O,inactive
2,CC(C)(C)C1(O)C[C@@H]2OC(=O)C[C@@]23C(=O)O[C@@H]2OC(=O)[C@@H](O)[C@]213 (some centres undefined),inactive
3,COc1ccc(/C=C/c2cc(O)cc(O)c2)cc1,inactive [setting not given]
4,CC1(C)C=Cc2c(ccc3c4c([nH]c23)C(C)(C)C2CC35CCCN3C(=O)C2(C4)NC5=O)O1 (centres undefined),inactive
5,C[C@]12CC[C@@H](O[C@@H]3O[C@H](CO)[C@@H](O)[C@H](O)[C@H]3O)C[C@@]1(O)CCC1C2CC[C@]2(C)[C@@H](C3=CC(=O)OC3)CC[C@]12O (some centres undefined),inactive
6,CCC1CC2CN3CCc4c([nH]c5ccccc45)C(C(=O)OC)(C2)C13 (centres undefined),inactive
7,C[C@@H]1CCC2[C@@H](C)C(=O)OC3O[C@]4(C)CCC1[C@]32OO4 (some centres undefined),inactive
8,C=C[C@H]1CN2CC[C@H]1C[C@@H]2[C@@H](O)c1ccnc2ccccc12,inactive
9,CO[C@H]1C[C@H](O[C@H]2CC[C@]3(CO)[C@H]4CC[C@]5(C)[C@@H](C6=CC(=O)OC6)CC[C@]5(O)[C@@H]4CC[C@]3(O)C2)O[C@H](C)[C@H]1O,inactive
10,CC#CC#Cc1ccc(C#CC(O)COC(C)=O)s1 (centres undefined),inactive
11,C[C@H]1O[C@@H](O[C@H]2CC[C@]3(C=O)C4CC[C@]5(C)[C@@H](C6=CC(=O)OC6)CC[C@]5(O)[C@@H]4CC[C@]3(O)C2)C[C@@H](O)[C@@H]1O (some centres undefined),inactive
12,C[C@]12CC[C@H](O[C@@H]3O[C@H](CO)[C@@H](O)[C@H](O)[C@H]3O)CC1CC[C@@H]1C2CC[C@]2(C)[C@@H](C3=CC(=O)OC3)CC[C@]12O (some centres undefined),inactive
13,C=CC1C[N+]2([O-])CCC1CC2C(O)c1ccnc2ccc(OC)cc12 (centres undefined),inactive
14,CC1CC(C)C(=O)C(C(O)CC2CC(=O)NC(=O)C2)C1 (centres undefined),inactive
